Assay outcomes: PubChem BioAssay, National Center for Advancing Translational Sciences (NCATS)
Shiga inhibitor: Shiga toxin inhibition; AID 2315; inhibition, % at 38.7 µM; Vero cells, Shiga toxin protein synthesis inhibition reporter; 290,000 compounds, 9.2% hits; in the data active = inhibition mostly above about 28%, no sharp cut-off; inactive = mostly below about 43%
Pf growth 96h: inhibits malaria parasite growth, 96 h; P. falciparum luciferase reporter growth, 96 h; Potency, µM (top dose mostly 28.7 µM), most hits filed as inhibitors; 320,000 compounds, 6.9% hits; AID 504834
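P. falciparum expressing integrated firefly luciferase grown in erythrocytes (2% hematocrit, 0.05% parasitemia final) with compounds for 96 hours at 37 C, 5% CO2. Growth inhibition read as loss of luminescence after adding luciferase detection reagent.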
MARV entry inh: Marburg virus entry inhibition. Potency, µM (series often up to 37.8 µM), hits mostly inhibitors. 300,000 compounds, 1.8% hits. Marburg virus pseudotyped entry inhibition, cell reporter; calls by dose curve; tested in HEK293 cells
Cycloheximide cs: affects cycloheximide protein synthesis inhibition readout, counter-screen | max response, % | 300,000 compounds, 12% hits | cell reporter, cycloheximide protein synthesis inhibition counterscreen; in the data active = max response mostly above about 13%, no sharp cut-off; inactive = mostly below about 14%; note: read at 38.3 µM for the half of the compounds with a filed dose
Lassa entry inh: Lassa virus entry inhibition. Lassa virus pseudotype entry inhibition, cell reporter. Potency, µM (doses to about 37.9 µM), most hits filed as inhibitors. 300,000 compounds, 1.2% hits; calls by dose curve; tested in HEK293 cells; note: nearly all actives have a fitted effect of over 50% in size
Pf growth 48h: inhibits P. falciparum growth in the first generation, 48 h. AID 504832. Potency, µM (doses to about 28.7 µM), hits mostly inhibitors. P. falciparum luciferase growth in erythrocytes, 48 h. 310,000 compounds, 5.9% hits
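Growth was read as firefly luciferase luminescence after a 48 h, 37 C, 5% CO2 exposure of compounds to reporter-bearing P. falciparum cultures (0.1% parasitemia, 2% hematocrit final) in Albumax-supplemented RPMI 1640.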
Hits are given with their value; – = inactive; ? = inconclusive; · = not tested or not shown. Rows were chosen to be rich in hits. Some 19% of all compounds tested hit in one or more screens of this group. Unless noted, calls come from the whole dose curve; as a rule, active = well fitted inhibition curve with a large enough effect; inconclusive = small, poorly fitted or top-dose-only effect, or another doubt; inactive = no such curve, though single readings can be large or run the other way.

SMILES	Shiga inhibitor	Pf growth 96h	MARV entry inh	Cycloheximide cs	Lassa entry inh	Pf growth 48h
CC(C)NC(=O)CN(C(=O)CCC(=O)Nc1nccs1)c1ccc2c(c1)OCO2	–	13µM	–	–	?	–
CC(=O)Nc1sc2c(c1C(N)=O)CCC2	–	–	–	–	–	–
CN1CCN(CCCNC(=O)c2cc3c(-c4ccc(Cl)cc4)nn(C)c3s2)CC1	–	?	–	–	·	·
COc1ccc(NC(=S)Nc2ccc3nccnc3c2)cc1	54.2	?	?	31.1	–	–
CCOc1ccccc1-c1nnc(CS(=O)(=O)c2ccccc2)o1	–	–	–	–	–	?
COc1ccc(NC(=O)c2ccc(-c3ccccc3Cl)o2)cc1	–	–	?	42.8	–	–
CN(C)C(=O)COC(=O)/C=C/c1ccccc1[N+](=O)[O-]	–	–	–	–	–	·
O=C(c1cccc(-c2ccco2)c1)N1CCCC(N2CCN(c3ccc(F)cc3)CC2)C1 (centres undefined)	–	–	–	–	?	?
Cc1cccc(C)c1NC1=NC2(CCCCC2)N=C(N)N1	–	–	–	–	–	?
CCOc1cc(C2NN=C(c3ccccc3)S2)ccc1OCc1ccc(F)cc1 (centres undefined)	112	·	?	43	–	–
CCc1ccc(NC(=O)COC(=O)CN2C(=O)COc3ccccc32)cc1	–	–	–	–	–	·
COc1cc2c(cc1OC)C(C)N(CC(=O)Nc1ccc(S(=O)(=O)N3CCCC3)cc1)CC2 (centres undefined)	–	?	·	–	·	11.7µM
O=C(NC(C(=O)c1ccccc1)n1cnccc1=O)c1ccccc1 (centres undefined)	–	–	–	–	?	–
O=C(c1ccc(F)cc1)c1cnc(Nc2ccccc2)s1	75.2	–	?	23.4	?	–
CCOC(=O)C1=C(C)NC(SCC(=O)Nc2cc(C)on2)=C(C#N)C1c1cccs1 (centres undefined)	–	?	–	–	?	10µM
O=C(Nc1ccccc1F)NC1CCCCCCC1	98	–	·	57	·	–
CN(C)c1nc(-c2ccccc2)ns1	130	–	?	33	–	–
FC(F)(F)c1cccc(CNC2CCN(Cc3ccccc3)CC2)c1	–	?	?	–	?	2.62µM
O=c1cc(-c2ccccc2)c2ccccc2[nH]1	–	–	–	–	–	–
COc1ccc(-c2nc(NC(=O)c3nc4nccc(C)n4n3)sc2C)cc1	–	?	–	–	–	–
O=C(O)c1ccc(/C=N/Nc2nnnn2-c2ccccc2)cc1	–	–	?	–	–	–
O=C(CC1SC(=O)NC1=O)Oc1ccc(/C=N/NC(=O)c2ccccc2O)cc1 (centres undefined)	36	–	·	23	·	–
CCCS(=O)(=O)N1CCC(C(=O)NCCc2ccccc2)CC1	–	–	–	–	–	–
O=C(Nc1ccc(NC(=O)c2ccco2)nc1)c1ccco1	–	–	?	–	?	–
CC/C(=N\NC(=O)c1c[nH]c2ccccc12)c1cccs1	61	13µM	?	62	?	?
SMILES	Shiga inhibitor	Pf growth 96h	MARV entry inh	Cycloheximide cs	Lassa entry inh	Pf growth 48h
CCOC(=O)c1cnc(SCC(=O)N2CCN(c3ccccc3)CC2)nc1N	–	–	–	–	–	–
O=C(/C=C\Nc1ccccc1Br)c1ccc2c(c1)OCO2	–	?	5.6µM	–	·	–
COc1ccc(-c2cc(C(=O)OCc3ccccn3)c3ccccc3n2)cc1	–	?	–	27	?	?
COc1cc(C(=O)NC(=S)NNC(=O)c2cnccn2)cc(OC)c1OC	–	?	?	–	?	11.7µM
CCOc1ccc2c(c1)C(=O)c1cc(OCC(=O)O)ccc1-2	–	–	·	–	·	–
CCc1ccc(OCC(=O)NC(=S)Nc2ccc(Br)c(C)n2)cc1	–	–	·	–	·	–
CCc1cccc(NS(=O)(=O)c2ccc(-n3cccn3)cc2)c1	–	13.1µM	·	–	–	–
O=C(NC1CCCCC1c1ccccc1)c1ccccc1 (centres undefined)	·	·	–	·	?	·
c1ccc(-n2cnnc2SCc2cn3cccnc3n2)cc1	–	?	–	–	–	–
O=C(CSc1nnc(-c2cccnc2)n1Cc1ccco1)NCc1ccc2c(c1)OCO2	–	?	–	–	–	–
Cc1ccc(S(=O)(=O)N2CCOCC2)cc1NC(=O)COC(=O)CNC(=O)c1ccccc1	–	–	–	–	–	–
